Our source for the Potency values is PubChem BioAssay (NCATS).

The nature of test [1]: Quantitative High-Throughput drug screen in 47 multiple myeloma cell lines against the NCATS MIPE library collection: Karpas620_DSMZ cell viability assay (AID 1918959). Also: nearly all actives have a fitted effect of over 30% in size. The essentials:
(§1)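 We plated 500 myeloma cells per well, pinned in MIPE 4.0 compounds, and incubated for 48 hours at 37C. ATP was then quantified with CellTiter-Glo, with DMSO and media-only wells defining 100% and 0%.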

Test [2] can be described thus: Quantitative High-Throughput drug screen in 47 multiple myeloma cell lines against the NCATS MIPE library collection: KMM1_JCRB cell viability assay (AID 1918960). Also: nearly all actives have a fitted effect of over 30% in size. A digest of the protocol: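 Cell viability inhibition in this qHTS is measured via ATP content (CellTiter-Glo) after 48 h drug exposure at 37 °C. Wells hold 500 cells; DMSO-treated wells define 100% and medium-only wells 0%.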

Test [3] in a line: Quantitative High-Throughput drug screen in 47 multiple myeloma cell lines against the NCATS MIPE library collection: Karpas417_ECACC cell viability assay (AID 1918961). As to conditions: Karpas417 myeloma viability, CellTiter-Glo ATP luminescence, 48 h; viability (% of DMSO): at 45.8 µM (top of the series). The essentials: (§2)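 Viability readout: CellTiter-Glo luminescence following 5 min room-temperature incubation with reagent. Prior exposure: 48 h, 37C, humidified 5% CO2, 500 cells per well.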

Test [4] in a line: Quantitative High-Throughput drug screen in 47 multiple myeloma cell lines against the NCATS MIPE library collection: JIM3_ECACC cell viability assay (AID 1918963; also: nearly all actives have a fitted effect of over 35% in size). The essentials:
as §1

Test [5] is described as follows: Quantitative High-Throughput drug screen in 47 multiple myeloma cell lines against the NCATS MIPE library collection: INA6_PLB cell viability assay (AID 1918965; also: nearly all actives have a fitted effect of over 55% in size). A digest of the protocol: as §2
The nature of test [6]: Quantitative High-Throughput drug screen in 47 multiple myeloma cell lines against the NCATS MIPE library collection: KMS27_JCRB cell viability assay (AID 1918970). Also: nearly all actives have a fitted effect of over 30% in size. Conditions: KMS27 myeloma cells, CellTiter-Glo ATP viability, 48 h; viability (% of DMSO): at 45.8 µM (top of the series). The essentials: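 KMS27_JCRB myeloma cells, 500 per well, exposed 48 h at 37 C, 5% CO2 to MIPE 4.0 compounds. Viability from ATP by CellTiter-Glo luminescence, normalized to DMSO (100%) and medium-only (0%) wells.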

Test [7] is described as follows: Quantitative High-Throughput drug screen in 47 multiple myeloma cell lines against the NCATS MIPE library collection: KMS12BM_JCRB cell viability assay (AID 1918971). Also: nearly all actives have a fitted effect of over 35% in size. The essentials: (§3)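 Relative luminescence from CellTiter-Glo served as the viability signal, referenced to DMSO-treated (100%) and cell-free medium (0%) controls. Treatment lasted 48 hours at 37C with 500 cells per well.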

Test [8] can be described thus: Quantitative High-Throughput drug screen in 47 multiple myeloma cell lines against the NCATS MIPE library collection: KMS12PE_JCRB cell viability assay (AID 1918972). Also: nearly all actives have a fitted effect of over 30% in size. The essentials: as §2
Test [9] can be described thus: Quantitative High-Throughput drug screen in 47 multiple myeloma cell lines against the NCATS MIPE library collection: KMS26_JCRB cell viability assay (AID 1918975). Also: nearly all actives have a fitted effect of over 45% in size. The essentials: as §3
Test [10] in a line: Quantitative High-Throughput drug screen in 47 multiple myeloma cell lines against the NCATS MIPE library collection: MOLP8_DSMZ cell viability assay (AID 1918977). Also: nearly all actives have a fitted effect of over 45% in size. The essentials:
(§4)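 Cells were exposed to library compounds for 48 hours, after which ATP was measured by CellTiter-Glo. Signal was taken as median relative luminescence units.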

Test [11] is described as follows: Quantitative High-Throughput drug screen in 47 multiple myeloma cell lines against the NCATS MIPE library collection: NCIH929_DSMZ cell viability assay (AID 1918978). Also: nearly all actives have a fitted effect of over 35% in size. The essentials: as §4
Test [12] in a line: Quantitative High-Throughput drug screen in 47 multiple myeloma cell lines against the NCATS MIPE library collection: OCIMY1_PLB cell viability assay (AID 1918979). Also: nearly all actives have a fitted effect of over 35% in size. The essentials:
as §4

Test [13] in a line: Quantitative High-Throughput drug screen in 47 multiple myeloma cell lines against the NCATS MIPE library collection: KHM11_PLB cell viability assay (AID 1918962). Also: nearly all actives have a fitted effect of over 35% in size. The essentials:
as §1

A short description of test [14]: Quantitative High-Throughput drug screen in 47 multiple myeloma cell lines against the NCATS MIPE library collection: H1112_PLB cell viability assay (AID 1918967; also: nearly all actives have a fitted effect of over 30% in size). A digest of the protocol: (§5)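 Inhibition of cell viability is measured here. Each line was plated at 500 cells per well, treated with MIPE 4.0 drugs, kept 48 hours at 37C, then assayed for ATP content by CellTiter-Glo luminescence.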

Test [15] in a line: Quantitative High-Throughput drug screen in 47 multiple myeloma cell lines against the NCATS MIPE library collection: Karpas25_ECACC cell viability assay (AID 1918968; also: nearly all actives have a fitted effect of over 35% in size). The essentials:
as §5

A short description of test [16]: Quantitative High-Throughput drug screen in 47 multiple myeloma cell lines against the NCATS MIPE library collection: KMS21BM_JCRB cell viability assay (AID 1918974). Conditions: ATP luminescence, 48 h; viability: at 45.8 µM (top of the series). A digest of the protocol: as §5
Test [17] in a line: Quantitative High-Throughput drug screen in 47 multiple myeloma cell lines against the NCATS MIPE library collection: MMM1_PLB cell viability assay (AID 1918976). Also: nearly all actives have a fitted effect of over 35% in size. The essentials: as §4
A short description of test [18]: Quantitative High-Throughput drug screen in 47 multiple myeloma cell lines against the NCATS MIPE library collection: JIM1_ECACC cell viability assay (AID 1918964). The essentials: as §5
A short description of test [19]: Quantitative High-Throughput drug screen in 47 multiple myeloma cell lines against the NCATS MIPE library collection: JJN3_DSMZ cell viability assay (AID 1918966; also: nearly all actives have a fitted effect of over 50% in size). A digest of the protocol: as §5
A short description of test [20]: Quantitative High-Throughput drug screen in 47 multiple myeloma cell lines against the NCATS MIPE library collection: KMS20_JCRB cell viability assay (AID 1918973). Also: nearly all actives have a fitted effect of over 45% in size. The essentials:
as §5

Molecules are shown by their SMILES. Results filed as inconclusive are left out. Activity calls are given as the source filed them. Calls follow the shape of the dose curve; as a rule, active = well fitted curve in the direction sought with a large enough effect; inconclusive = small, poorly fitted or top-dose-only effect, or another doubt; inactive = no such curve, though single readings can be large; an effect the other way counts as inactive or inconclusive.
Potency is read from the fitted curve at half-maximal effect.

Take `CC(C)N(CC[C@H](c1ccccc1)c1cc(CO)ccc1O)C(C)C`: the Potency result in test [1], in [2], in [3], in [4], in [5] and in test [6] was “inactive” in each case. The Potency entry in test [7], in test [8], in test [9], in test [10], in test [11] and in [12] was “inactive” throughout.

Turning to `CC(C)N1[N]C(=C2C=c3cc(O)ccc3=N2)c2c(N)ncnc21`, the Potency is 5.9 µM (active) in [1]; 0.296 µM (active) in [2]; 0.0332 µM (active) in test [3]; 0.0833 µM (active) in test [13]; 0.264 µM (active) in test [4]; 4.18 µM (active) in test [14]. In addition, the Potency was 0.235 µM (active) in test [15]; 2.35 µM (active) in test [8]; 2.09 µM (active) in [16]; 1.18 µM (active) in test [9]; 83.3 nM (active) in test [17]; 0.0833 µM (active) in [10]. Also, the Potency in test [11] is 0.059 µM (active).

As to `CC(C)C[C@H](NC(=O)[C@@H](NC(=O)c1cccc(-c2ccccc2)n1)[C@@H](C)O)B(O)O`, the Potency in test [1] was 0.0148 µM (active); in test [2] it was 0.0074 µM (active); in [13], 0.0187 µM (active); in test [4] it was 0.0372 µM (active); in test [18], 0.0105 µM (active); in test [5] it was 0.001 µM (active). Moreover, the Potency is 0.0418 µM (active) in test [19]; 0.0332 µM (active) in test [14]; 0.0132 µM (active) in test [15]; 0.0235 µM (active) in [6]; 0.0372 µM (active) in test [7]; 0.0105 µM (active) in test [8]. The Potency in test [20] was 0.0332 µM (active); in [17], 3720 nM (active); in [10] it was 0.0296 µM (active); in test [11] it was 0.0118 µM (active).

For `CN1CCCN(C(=O)c2cccc(-c3ccc(C=C4C(=O)Nc5ccc(Cl)cc54)o3)c2)CC1`, the Potency in test [1] was 9.35 µM (active); in test [2], 18.7 µM (active); in test [3], 3.72 µM (active); in [4], 26.4 µM (active); in [18], 6.62 µM (active); in test [5], 7.43 µM (active). The Potency in test [14] is 26.4 µM (active); in test [15], 8.33 µM (active); in test [6], 3.32 µM (active); in [8], 7.43 µM (active); in [20], 4.69 µM (active); in [16], 7.43 µM (active). Moreover, the Potency was 18.7 µM (active) in [9], 4.18 µM (active) in test [10] and 20.9 µM (active) in test [11].

Consider `C=C[C@@H]1CN2CCC1C[C@H]2[C@H](O)c1ccnc2ccc(OC)cc12` (some centres undefined), for which the Potency result in [1], in test [2], in test [3], in test [4], in [14] and in test [6] was “inactive” each time. Moreover, the Potency entry in test [7], in test [10], in test [11] and in test [12] was “inactive” throughout.

Regarding `Cc1[nH]c(C=C2C(=O)Nc3ccccc32)c(C)c1CCC(=O)O`, the Potency is 18.7 µM (active) in [1]; 13.2 µM (active) in test [2]; 23.5 µM (active) in [3]; 2.96 µM (active) in test [18]; 4.18 µM (active) in test [14]; 10.5 µM (active) in test [15]. Also, the Potency in test [6] was 5.9 µM (active); in test [7], 5.9 µM (active); in test [8] it was 9.35 µM (active); in test [20], 11.8 µM (active); in [16], 11.8 µM (active); in test [11], 7.43 µM (active).

As for `Cn1cc(C=CC(=O)c2cccc(F)c2)cc1C=CC(=O)NO`, the Potency in test [1] was 13.2 µM (active); in [2], 16.6 µM (active); in [3], 13.2 µM (active); in [15] it was 8.33 µM (active); in test [6] it was 14.8 µM (active); in [8], 14.8 µM (active). In addition, the Potency in [16] was 4.69 µM (active); in test [9], 16.6 µM (active); in test [10], 16.6 µM (active); in test [11], 20.9 µM (active). The Potency entry in test [13] is “inactive”.

As to `Cc1ncc(-c2ccnc(Nc3ccc(S(C)(=O)=O)cc3)n2)n1C(C)C`, the Potency in test [1] was 3.72 µM (active); in test [2], 1.48 µM (active); in test [13], 1.66 µM (active); in test [4] it was 2.35 µM (active); in [18] it was 2.35 µM (active); in [5], 1.18 µM (active). The Potency in test [19] is 2.09 µM (active); in test [14], 4.18 µM (active); in [15] it was 2.35 µM (active); in test [6] it was 2.64 µM (active); in [7], 4.18 µM (active); in test [8] it was 2.96 µM (active). Also, the Potency is 2.35 µM (active) in [20], 2.64 µM (active) in test [9], 1.32 µM (active) in test [10] and 2.09 µM (active) in test [11].

As for `O=C1NC(O)CCN1[C@@H]1O[C@H](CO)[C@H](O)[C@H]1O` (some centres undefined), the Potency result in test [1], in [2], in test [3], in [13], in test [4] and in test [14] was “inactive” in each case. Further, the Potency result in [15], in test [6], in test [8], in test [9], in test [10] and in test [11] was “inactive” each time. The Potency result in test [12] is “inactive”.

Turning to `O=C(Nc1nnc(-c2ccco2)o1)c1cc(-c2ccccc2)nc2ccccc12`, the Potency in [1] was 20.9 µM (active); in test [2], 14.8 µM (active); in test [3], 23.5 µM (active); in test [4] it was 18.7 µM (active); in [18] it was 18.7 µM (active); in test [5] it was 16.6 µM (active). In addition, the Potency is 20.9 µM (active) in test [19]; 18.7 µM (active) in test [14]; 23.5 µM (active) in test [7]; 18.7 µM (active) in [8]; 16.6 µM (active) in [20]; 18.7 µM (active) in [11].

As for `C[C@@]12C[C@@]3(O)O[C@@H](O1)[C@]1(COC(=O)c4ccccc4)[C@@H]3C[C@@]12O[C@@H]1O[C@H](CO)[C@@H](O)[C@H](O)[C@@H]1O`, the Potency result in test [1], in [2], in test [13], in test [4], in [18] and in test [14] was “inactive” throughout. In addition, the Potency entry in [6], in test [9] and in test [11] was “inactive” in each case.

Take `N#CC(=Cc1ccc(O)c(O)c1)C(=O)NCc1ccccc1`: the Potency entry in [1], in test [2] and in test [12] was “inactive” throughout. In addition, the Potency in [13] was 9.35 µM (active); in test [4], 8.33 µM (active); in test [5] it was 16.6 µM (active); in [14], 7.43 µM (active); in test [20], 8.33 µM (active).

Consider `CCc1ccc(C(=O)Nc2cc(CN3CCN(C)CC3)cc(C(F)(F)F)c2)cc1C#Cc1cnc2ccnn2c1`, for which the Potency in test [1] is 5.26 µM (active); in test [2] it was 6.62 µM (active); in test [13], 9.35 µM (active); in test [4] it was 7.43 µM (active); in test [5] it was 4.69 µM (active); in [14], 2.64 µM (active). Further, the Potency was 8.33 µM (active) in test [15]; 14.8 µM (active) in [7]; 5.26 µM (active) in [8]; 18.7 µM (active) in test [10]; 10.5 µM (active) in [11]; 16.6 µM (active) in test [12].
